Experimental data published in PubChem BioAssay (NCI).
About 79,000 compounds went through this panel and 15% of them were active in at least one assay; those are over-represented in the sample as a whole. Values without a mark were called inactive. Calls of active or inactive are those of the source. Cut-off read from the data, not from the text of the source: active = growth inhibition above about 70%; inactive = the rest.

Assay: NCI Yeast Anticancer Drug Screen. Data for the mlh1 strain (AID 171);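 note: 0% = growth of vehicle-treated control cultures of the same strain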
Settings: S. cerevisiae mlh1 strain growth inhibition, active compounds read high
Description: Growth inhibition of yeast strains with defined genetic alterations is measured as a screen for potential anti-cancer activity. Selected strains with alterations in DNA damage repair or cell cycle control were exposed to compounds and growth inhibition was measured relative to vehicle treated controls. The strain used in this assay is mlh1

Structure (SMILES) | growth inhibition (at 1.2 µM) [%] | growth inhibition (at 3.7 µM) [%] | growth inhibition (at 11.0 µM) | growth inhibition (at 33.0 µM) | growth inhibition (at 100.0 µM)
COc1cc(C(C)(C)C)cc(OC)c1C(O)(c1c(OC)cc(C(C)(C)C)cc1OC)c1c(OC)cc(C(C)(C)C)cc1OC | -19 | -12 | 89% (active) | 94% (active) | 88% (active)
COc1ccc2c(Cc3c4ccccc4cc4ccccc34)cncc2c1O | 4 | 7 | 15% | 60% | 91% (active)
O=C1c2ccc(O)cc2C(=O)c2c(O)ccc(O)c21 | 4 | 20 | 88% (active) | 94% (active) | 91% (active)
Cc1ccc(S(=O)(=O)N/N=C/c2c(O)ccc3ccccc23)cc1 | -30 | -42 | 49% | 56% | 78% (active)
Cc1cc(NCCCN(C)C)c2ccc3c(ccc4c(NCCCN(C)C)cc(C)nc43)c2n1 | 15 | 18 | 23% | 25% | 37%
CC(=O)c1ccc(NCN2C(=O)c3ccccc3C2=O)cc1 | -44 | -48 | 6% | 68% | 83% (active)
Cc1[nH]nc(C(F)(F)F)c1N=NN(C)C | 4 | 48 | 52% | 99% (active) | 99% (active)
Cc1nc2ccc(Br)cc2c(=O)n1-c1ccc(NC2OCC(O)C(O)C2O)cc1 (stereo not given) | 9 | 9 | 19% | 52% | 90% (active)
